Drawing on PubChem BioAssay, this text covers z-score and composite z-score for nine compounds.

Experiment [1] in a line: resazurin metabolic signal in HepG2 cells – cell-based, resazurin fluorescence, 24 h, PK04 Diversity Set, profiling panel (AID 1172). The conditions noted are these: HepG2 viability, higher = more signal. (Resazurin is reduced to fluorescent resorufin, in cell work by metabolically active cells.)
A short description of experiment [2]: budding yeast growth changes without added modifier – OD600, strain BY4716, 24 h, basal condition, primary screen (AID 1173). The settings on record: S. cerevisiae BY4716 growth, OD600, 24 h; higher = more signal, called active from +8 up or from −8 down.
Experiment [3] in a line: viability profiling in MM1S myeloma cells – cell-based, resazurin fluorescence, basal, 24 h, PK04 Diversity Set, profiling panel (AID 1174). The settings on record: higher = more signal, called active from +8 up or from −8 down.
Experiment [4] addresses Dihydroorotate dehydrogenase (quinone), mitochondrial (Plasmodium falciparum (isolate 3D7)) (UniProt Q08210). Description: inhibition of P. falciparum DHODH – biochemical, C-terminal His tag, absorbance 600 nm, primary screen (AID 1175).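 Further: recombinant parasite enzyme with a five histidine tag at its C terminus.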 The settings on record: PfDHODH enzyme, DCIP absorbance 600 nm; higher = more signal, called active from +8 up or from −8 down.
Experiment [5] is described as follows: inhibition of PAO1 biofilm formation – strain PAO1, LB-PBS medium, absorbance 600 nm, primary screen (AID 1176). The conditions noted are these: P. aeruginosa PAO1 growth/biofilm, A600, 12 h; higher = more signal.
Experiment [6] can be described thus: growth modulation of vineyard yeast isolate – strain RM11-1a, OD600, basal, 24 h, primary screen (AID 1177).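 Further: cultures grown under basal conditions with no added stressor.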 The conditions noted are these: S. cerevisiae RM11-1a growth, OD600, 24 h; higher = more signal, called active from +8 up or from −8 down.
Experiment [7] can be described thus: growth of efflux-deficient E. coli DRC39 – strain DRC39, OD650, 24 h, E. coli filamentation inducers, primary screen (AID 1178).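 Further: growth measured as culture turbidity by optical density at 650 nm.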 The settings on record: E. coli DRC39 acrAB, higher = more signal, called active from +8 up or from −8 down.
Experiment [8] in a line: growth of efflux-deficient E. coli DRC39 – strain DRC39, OD650, 48 h, E. coli filamentation inducers, primary screen (AID 1179).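 Further: screen aims at cell division blockers that make cells filament.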 The settings on record: E. coli DRC39 delta-acrAB growth, higher = more signal, called active from +8 up or from −8 down.
Experiment [9] is described as follows: viability profiling in RPMI8226 myeloma cells – cell-based, resazurin fluorescence, basal, 24 h, PK04 Diversity Set, profiling panel (AID 1180).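 Further: RPMI8826 multiple myeloma cell line at 5000 cells per well.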 The settings on record: higher = more signal.
In experiment [10] the target is E3 ubiquitin-protein ligase XIAP (Homo sapiens) (UniProt P98170). Description: small molecules binding XIAP protein – biophysical, small-molecule microarray, fluorescence 635 nm, primary screen (AID 1181).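 Further: score merges 667 nm emission and signal to noise over triplicate slides.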 The conditions noted are these: higher = more signal.
Chain of E3 ubiquitin-protein ligase XIAP (Homo sapiens) (P98170 whole entry, looked up, the tested form may be a part): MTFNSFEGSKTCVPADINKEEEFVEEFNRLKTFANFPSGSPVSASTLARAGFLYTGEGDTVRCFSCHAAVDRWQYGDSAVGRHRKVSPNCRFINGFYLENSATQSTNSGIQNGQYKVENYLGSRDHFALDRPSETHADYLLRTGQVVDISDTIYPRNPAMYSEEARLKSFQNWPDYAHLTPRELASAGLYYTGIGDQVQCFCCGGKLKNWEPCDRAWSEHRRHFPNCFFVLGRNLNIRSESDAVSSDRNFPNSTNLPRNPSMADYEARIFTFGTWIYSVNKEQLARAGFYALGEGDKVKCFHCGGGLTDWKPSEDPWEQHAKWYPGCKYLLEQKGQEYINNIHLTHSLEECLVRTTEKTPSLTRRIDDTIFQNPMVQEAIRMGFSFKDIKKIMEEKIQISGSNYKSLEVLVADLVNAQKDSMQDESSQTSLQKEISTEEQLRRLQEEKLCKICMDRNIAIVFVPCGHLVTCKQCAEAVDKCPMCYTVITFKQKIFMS
Experiment [11] concerns XIP peptide (Xip251-270) binding. The experiment is described as follows: XIP fragment 251-270 binding compounds – biochemical, small-molecule microarray, fluorescence 635/667 nm, 0.1 µg/mL protein, primary screen (AID 1182). The settings on record: fluorescent protein binding, 635 nm, higher = more signal, called active from +8 up or from −8 down.
In another experiment the test system is XIP peptide (Xip251-270). Description: compounds binding XIP fragment 251-270 – biochemical, small-molecule microarray, fluorescence 635/667 nm, 0.5 µg/mL protein, primary screen (AID 1183). The settings on record: fluorescence 635 nm, higher = more signal.
Experiment [12] is described as follows: blood-stage malaria parasite viability loss – strain 3D7, DAPI fluorescence, 100 nL, primary screen (AID 1184).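 Further: parasites grown inside human red blood cells in medium with human serum.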 The conditions noted are these: P. falciparum 3D7 growth, 3 d, higher = more signal.
Experiment [13] concerns the target Homeobox protein Hox-A13 (Mus musculus) (UniProt Q62424). The experiment is described as follows: disruptors of Hoxa13 oligonucleotide interaction – biochemical, fluorescence polarization, labeled oligonucleotide, primary screen (AID 1185). The conditions noted are these: Hoxa13:DNA binding, 15 min, higher = more signal, called active from +8 up or from −8 down.
Experiment [14] is described as follows: blockers of DNA damage checkpoint Chk1 activation – imaging, HeLa, hydroxyurea, phospho-Chk1 antibody, percent positive cells, primary screen (AID 1186). The settings on record: hydroxyurea-induced phospho-Chk1 immunofluorescence imaging, higher = more signal.
The nature of experiment [15]: blockers of DNA damage checkpoint Chk1 activation – imaging, HeLa, hydroxyurea, phospho-Chk1 nuclear intensity, primary screen (AID 1187). The settings on record: hydroxyurea-induced phospho-Chk1 immunofluorescence imaging, higher = more signal.

Activity calls are given as the source filed them. Unless noted, how the calls were made is not given here.

Chain of Homeobox protein Hox-A13 (Mus musculus) (Q62424 whole entry, looked up): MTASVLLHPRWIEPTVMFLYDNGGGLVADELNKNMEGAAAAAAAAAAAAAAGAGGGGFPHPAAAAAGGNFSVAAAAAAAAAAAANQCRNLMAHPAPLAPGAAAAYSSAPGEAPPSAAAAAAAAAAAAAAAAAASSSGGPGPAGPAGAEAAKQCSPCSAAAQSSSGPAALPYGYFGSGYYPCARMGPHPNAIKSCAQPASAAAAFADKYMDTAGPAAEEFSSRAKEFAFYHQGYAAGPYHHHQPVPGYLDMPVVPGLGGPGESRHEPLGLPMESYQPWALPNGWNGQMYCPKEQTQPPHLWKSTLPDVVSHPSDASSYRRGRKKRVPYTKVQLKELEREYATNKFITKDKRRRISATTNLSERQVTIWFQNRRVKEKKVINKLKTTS
Chain of Dihydroorotate dehydrogenase (quinone), mitochondrial (Plasmodium falciparum (isolate 3D7)) (Q08210 whole entry, looked up): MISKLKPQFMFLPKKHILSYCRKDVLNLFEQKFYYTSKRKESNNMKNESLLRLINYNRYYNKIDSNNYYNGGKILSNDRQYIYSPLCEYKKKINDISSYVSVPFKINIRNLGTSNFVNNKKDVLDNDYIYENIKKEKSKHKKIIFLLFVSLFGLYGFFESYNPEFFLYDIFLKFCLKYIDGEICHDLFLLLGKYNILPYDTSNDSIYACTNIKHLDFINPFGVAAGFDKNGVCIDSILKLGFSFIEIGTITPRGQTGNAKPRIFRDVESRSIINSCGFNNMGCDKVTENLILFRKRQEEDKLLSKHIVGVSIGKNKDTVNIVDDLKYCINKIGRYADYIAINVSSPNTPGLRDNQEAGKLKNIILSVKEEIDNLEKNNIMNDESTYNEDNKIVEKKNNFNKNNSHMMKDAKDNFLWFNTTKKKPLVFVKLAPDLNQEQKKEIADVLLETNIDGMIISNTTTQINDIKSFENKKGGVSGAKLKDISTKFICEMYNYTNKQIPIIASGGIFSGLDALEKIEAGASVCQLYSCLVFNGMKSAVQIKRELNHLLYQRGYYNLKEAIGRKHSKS

As to `CCOC(=O)C=Cc1ccccc1O`, the z-score was -0.193 in experiment [1]; -9.29 (active) in experiment [2]; -0.056 (inactive) in [3]; 0.0236 (inactive) in experiment [5]; -8.46 (active) in experiment [6]; -0.0367 (inactive) in experiment [7]. The z-score is -0.276 (inactive) in experiment [8]; -0.234 in [9]; -1.39 in experiment [12]; -0.772 (inactive) in experiment [13]; -0.312 (inactive) in experiment [14]; -0.678 (inactive) in experiment [15]. In addition, the composite z-score in experiment [4] is -0.576 (inactive); in experiment [10] it was 0.125; in [11], 1.39 (inactive); with XIP peptide (Xip251-270), 0.322.
`O=C(O)[C@@H]1C[C@@H]2C(=O)N3CCC[C@H]3C(=O)N2[C@@H]1c1cccc(OCCO)c1`: the z-score is -0.188 in [1]; -1.28 (inactive) in [2]; -0.447 (inactive) in experiment [3]; 0.547 (inactive) in [5]; 0.0761 (inactive) in experiment [6]; -0.185 (inactive) in [7]. Further, the z-score in experiment [8] was -0.685 (inactive); in experiment [9] it was -0.0605; in experiment [12], -0.382; in [13], -2.19 (inactive); in [14], 0.299 (inactive); in [15] it was -0.0384 (inactive). Further, the composite z-score was -0.899 (inactive) in experiment [4], 0.338 in experiment [10], 2 (inactive) in [11] and 0.932 with XIP peptide (Xip251-270).
For the compound `COC(=O)[C@@]1(Cc2ccccc2)[C@H]2c3cc(C(=O)N(C)C)n(CCn4cc([N+](=O)[O-])nc4C)c3C[C@H]2CN1C(=O)c1ccccc1`, the z-score is 0.002 in experiment [1]; 0.815 (inactive) in [2]; -0.271 (inactive) in experiment [3]; 1.41 (inactive) in experiment [5]; -0.68 (inactive) in experiment [6]; -0.211 (inactive) in experiment [7]. Further, the z-score was 0.145 (inactive) in [8]; 0.413 in [9]; 0.391 in experiment [12]; -1.73 (inactive) in experiment [13]; -0.3 (inactive) in experiment [14]; -0.424 (inactive) in [15]. The composite z-score in [4] is -0.831 (inactive); in experiment [10], 1.01; in experiment [11], 0.731 (inactive); with XIP peptide (Xip251-270) it was 0.83.
For the compound `CCOC(=O)C1=CC[C@@H](c2ccccc2)N(S(=O)(=O)c2ccc(C)cc2)[C@H]1c1cccc(OC)c1`, the z-score was 0.0088 in [1]; 2.25 (inactive) in experiment [2]; -0.387 (inactive) in [3]; 0.325 (inactive) in experiment [5]; 1.21 (inactive) in experiment [6]; -0.577 (inactive) in experiment [7]. For the same compound, the z-score was 0.244 (inactive) in experiment [8]; -1.22 in experiment [9]; -2.14 in experiment [12]; 0.892 (inactive) in [13]; 0.238 (inactive) in [14]; -0.67 (inactive) in experiment [15]. Also, the composite z-score in [4] was -0.777 (inactive); in experiment [10], -0.022; in experiment [11] it was -0.285 (inactive); in the experiment with XIP peptide (Xip251-270) it was 0.291.
In the case of `O=C1O[C@H](c2ccccc2)[C@H](c2ccccc2)N2[C@H]1[C@@H](C(=O)Nc1nc3ccccc3s1)[C@]1(C(=O)Nc3ccc(C#CC4=CCCCC4)cc31)[C@H]2c1ccc(O)cc1`, the z-score in experiment [1] was 0.98; in [2], -1.03 (inactive); in experiment [3], 0.306 (inactive); in [5] it was 0.517 (inactive); in experiment [6], -0.286 (inactive); in experiment [7] it was 0.442 (inactive). The z-score in [8] is 0.382 (inactive); in experiment [9], 0.422; in experiment [12], -0.987; in experiment [13], 3.34 (inactive); in [14], -0.433 (inactive); in experiment [15], -0.749 (inactive). Moreover, the composite z-score in experiment [4] is 0.667 (inactive); in experiment [10], -0.13; in [11], 0.847 (inactive); in the experiment with XIP peptide (Xip251-270) it was 0.541.
As to `COc1ccc(C(=O)Nc2cccc(CN3C(=O)[C@]4(O[C@H](CCn5cc([C@H](O)c6ccccc6)nn5)[C@@H]([Si](C)(C)c5ccc(OC)cc5)[C@@H]4C)c4ccccc43)c2)cc1`, the z-score in experiment [1] is -2.58; in [2] it was -1.18 (inactive); in [3], -5.94 (inactive); in [5], 1.86 (inactive); in [6] it was 0.99 (inactive); in [7], -0.409 (inactive). Besides, the z-score in [8] was -0.389 (inactive); in [9], -5.61; in experiment [12], -2.76; in experiment [13], 2 (inactive); in experiment [14], -0.161 (inactive); in experiment [15] it was -0.0692 (inactive). Further, the composite z-score was -0.512 (inactive) in experiment [4], 0.0589 in experiment [10], 0.0632 (inactive) in experiment [11] and 0.497 in the experiment on XIP peptide (Xip251-270).
Consider `CCOC(=O)C1=CC[C@@H](c2ccccc2)N(S(=O)(=O)c2ccc(C)cc2)[C@H]1C=Cc1ccccc1`, for which the z-score was 1.25 in experiment [1]; 1.58 (inactive) in [2]; -0.0664 (inactive) in [3]; 0.987 (inactive) in [5]; 0.65 (inactive) in experiment [6]; -0.923 (inactive) in experiment [7]. Also, the z-score in [8] is -0.706 (inactive); in experiment [9], -1.42; in experiment [12] it was -2.01; in experiment [13], 1.66 (inactive); in experiment [14] it was -0.511 (inactive); in [15] it was -0.645 (inactive). Besides, the composite z-score in experiment [4] is -0.382 (inactive); in [10] it was -0.103; in [11], 0.0537 (inactive); in the experiment with XIP peptide (Xip251-270), 0.749.
On to `COc1ccc(C(O)C2C=CC3C(=O)N(c4ccccc4)C(=O)C3N2Nc2ccccc2)cc1` (centres undefined), for which the z-score was -0.377 in [1]; -2.39 (inactive) in [2]; -0.582 (inactive) in [3]; 0.571 (inactive) in experiment [5]; -0.0179 (inactive) in experiment [6]; -0.519 (inactive) in experiment [7]. Besides, the z-score in [8] was -0.43 (inactive); in [9], -0.841; in [12], 0.913; in [13], -3.76 (inactive); in experiment [14] it was 0.0679 (inactive); in experiment [15], -0.392 (inactive). Moreover, the composite z-score in experiment [4] is 0.618 (inactive); in [10] it was 0.438; in experiment [11], 0.348 (inactive); in the experiment on XIP peptide (Xip251-270), 0.572.
For `CN(C)CCCCCCNC(=O)[C@@H]1C[C@@H]2C(=O)N[C@@H](CCCCN)C(=O)N2[C@@H]1c1ccc(O)cc1`, the z-score in experiment [1] is -0.0356; in [2], -1.56 (inactive); in [3] it was 1.79 (inactive); in experiment [5], 1.63 (inactive); in [6], -0.63 (inactive); in experiment [7], 0.739 (inactive). For the same compound, the z-score in [8] is -1.59 (inactive); in [9], 0.659; in experiment [12] it was -1.02; in [13] it was -1.14 (inactive); in experiment [14] it was 0.291 (inactive); in [15] it was 0.481 (inactive). Moreover, the composite z-score was -0.0587 (inactive) in experiment [4], 3.51 in experiment [10], 0.802 (inactive) in experiment [11] and 0.753 in the experiment on XIP peptide (Xip251-270).
